According to PubChem BioAssay (NCI):
About 79,000 compounds went through this panel and 15% of them were active in at least one assay; those are over-represented in the sample as a whole. Active and inactive are the calls of the source. No stated cut-off is given here; in the data, active means growth inhibition above about 70%; inactive means the rest.

How the values were obtained:
[1] = NCI Yeast Anticancer Drug Screen. Data for the rad52 strain (AID 147);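 further: 0% = growth of vehicle-treated control cultures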; details: S. cerevisiae rad52 mutant growth inhibition, stronger effect = higher value
Summary of the method: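 The repair-mutant yeast strain was incubated with compounds, then growth was read and inhibition derived relative to vehicle.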

[2] = NCI Yeast Anticancer Drug Screen. Data for the wt1 strain (AID 149);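 further: 0% = growth of vehicle-treated wt1 cultures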; details: S. cerevisiae wt1 strain (SPY 50644) growth inhibition, stronger effect = higher value
Summary of the method: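 Vehicle-normalised growth inhibition; strain wt1; compound exposure.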

[3] = NCI Yeast Anticancer Drug Screen. Data for the rad50EPP+ strain (AID 151);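 further: 0% = growth of vehicle-treated control cultures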; details: S. cerevisiae rad50 mutant strain, stronger effect = higher value
Summary of the method: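 Vehicle-normalised growth inhibition; rad50EPP+ yeast strain, altered in DNA damage repair, compound-treated.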

[4] = NCI Yeast Anticancer Drug Screen. Data for the mgt1 strain (AID 153); details: S. cerevisiae mgt1 mutant growth inhibition, stronger effect = higher value
Summary of the method: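 Vehicle-normalized growth inhibition is determined in mgt1 yeast, a strain selected for a defined alteration in DNA repair or cell cycle control.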

[5] = NCI Yeast Anticancer Drug Screen. Data for the rad50 strain (AID 155);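 further: 0% = growth of vehicle-only cultures of the same strain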; details: S. cerevisiae rad50 strain growth inhibition, stronger effect = higher value
Summary of the method: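 A DNA repair-deficient yeast mutant serves as the test organism; compound-induced growth inhibition is calculated against vehicle-treated cells.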

[6] = NCI Yeast Anticancer Drug Screen. Data for the mec2-1 strain (AID 157); details: S. cerevisiae mec2-1 strain, stronger effect = higher value
Summary of the method: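 Mutant yeast (mec2-1) grown with compound; growth inhibition relative to vehicle control reported.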

[7] = NCI Yeast Anticancer Drug Screen. Data for the rad14 strain (AID 159);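 further: 0% = growth of vehicle-treated control cultures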; details: S. cerevisiae rad14 strain growth inhibition, stronger effect = higher value
Summary of the method: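 Vehicle-treated cultures served as the baseline for growth inhibition of a DNA repair-mutant yeast strain exposed to each compound.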

[8] = NCI Yeast Anticancer Drug Screen. Data for the sgs1 mgt1 strain (AID 161);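 further: 0% = growth of cultures given vehicle only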; details: S. cerevisiae sgs1 mgt1 strain, stronger effect = higher value
Summary of the method: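 Percent growth inhibition was derived by comparing compound-exposed mutant yeast with vehicle-exposed cultures. The strain carries alterations in DNA damage repair.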

[9] = NCI Yeast Anticancer Drug Screen. Data for the CLN2oe strain (AID 163);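 further: 0% = growth of vehicle-only control cultures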; details: S. cerevisiae CLN2oe strain, stronger effect = higher value
Summary of the method: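 Compounds are applied to yeast harbouring a defined cell-cycle control change; reduced growth compared with vehicle-treated controls gives the value.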

[10] = NCI Yeast Anticancer Drug Screen. Data for the cln2 rad14 strain (AID 165);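 further: 0% = growth equal to vehicle treated cultures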; details: S. cerevisiae cln2 rad14 strain, stronger effect = higher value
Summary of the method: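 Readout is yeast growth inhibition versus vehicle-treated controls, using a strain with cln2 and rad14 alterations exposed to compound.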

[11] = NCI Yeast Anticancer Drug Screen. Data for the bub3 strain (AID 167); details: S. cerevisiae bub3 mutant strain, stronger effect = higher value
Summary of the method: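 Inhibition values come from growth of compound-treated mutant yeast normalised to vehicle-treated controls.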

[12] = NCI Yeast Anticancer Drug Screen. Data for the mlh1 strain (AID 171);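 further: 0% = growth of vehicle-treated control cultures of the same strain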; details: S. cerevisiae mlh1 strain growth inhibition, stronger effect = higher value
Summary of the method: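 Measured: yeast growth. Reference: vehicle-treated controls. Organism: strain with a defined alteration affecting DNA damage repair or cell cycle control, treated with compound.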

[13] = NCI Yeast Anticancer Drug Screen. Data for the sgs1 strain (AID 173);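 further: 0% = growth of vehicle-only control cultures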; details: S. cerevisiae sgs1 mutant, stronger effect = higher value
Summary of the method: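 Each compound was added to cultures of the altered yeast strain. Growth was recorded, and inhibition was derived by comparison with vehicle controls.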

[14] = NCI Yeast Anticancer Drug Screen. Data for the mlh1 rad18 strain (AID 175); details: S. cerevisiae mlh1 rad18 strain growth inhibition, stronger effect = higher value
Summary of the method: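 Genetically defined yeast (DNA repair-deficient) exposed to compounds; growth inhibition determined relative to vehicle.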

[15] = NCI Yeast Anticancer Drug Screen. Data for the rad18 strain (AID 177); details: S. cerevisiae rad18 mutant growth inhibition, stronger effect = higher value
Summary of the method: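 Vehicle-treated cultures served as the baseline for scoring compound-induced growth inhibition in DNA-repair-mutant yeast.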

[16] = at 5.0 µM (retest, dose inferred, filed as 0.5)
[17] = at 50.0 µM (retest, dose inferred, filed as 5.0)

Measured: growth inhibition

CC(C)OP(=O)(OC(C)C)C(=NCCO)NNc1ccc([N+](=O)[O-])cc1
active: [1]; at 100.0 µM 79% | [3]; at 33.0 µM 93% | [3]; at 100.0 µM 94% | [4]; at 100.0 µM 74% | [5]; at 50.0 µM 86% | [5]; at 100.0 µM 91% | [8]; at 50.0 µM 85% | [9]; at 100.0 µM 90% | [11]; at 33.0 µM 94% | [11]; at 100.0 µM 95% | [12]; at 100.0 µM 87% | [13]; at 11.0 µM 71% | [13]; at 33.0 µM 95% | [13]; at 100.0 µM 95% | [14]; [17] 96% | [14]; at 50.0 µM 72.9% | [15]; at 100.0 µM 91%
inactive: [1]; at 1.2 µM 8% | [1]; at 3.7 µM 3% | [1]; at 11.0 µM 14% | [1]; at 33.0 µM 31% | [2]; at 1.2 µM -6% | [2]; at 3.7 µM 1% | [2]; at 11.0 µM 6% | [2]; at 33.0 µM 7% | [2]; at 100.0 µM 29% | [3]; at 1.2 µM -2% | [3]; at 3.7 µM 34% | [3]; at 11.0 µM 69% | [4]; at 1.2 µM -34% | [4]; at 3.7 µM -34% | [4]; at 11.0 µM -32% | [4]; at 33.0 µM 0% | [5]; at 1.2 µM -5% | [5]; at 3.7 µM -3% | [5]; [16] 8% | [5]; at 11.0 µM 24% | [5]; at 33.0 µM 59% | [5]; [17] 64% | [6]; at 1.2 µM -23% | [6]; at 3.7 µM -16% | [6]; [16] -2% | [6]; at 11.0 µM -19% | [6]; at 33.0 µM 20% | [6]; [17] 33% | [6]; at 50.0 µM 28.1% | [6]; at 100.0 µM 40% | [7]; at 1.2 µM -10% | [7]; at 3.7 µM 3% | [7]; at 11.0 µM 4% | [7]; at 33.0 µM 3% | [7]; at 100.0 µM 42% | [8]; [16] 1% | [8]; [17] 23% | [9]; at 1.2 µM -17% | [9]; at 3.7 µM 3% | [9]; at 11.0 µM 4% | [9]; at 33.0 µM 44% | [10]; [16] 25% | [10]; [17] 48% | [10]; at 50.0 µM 9.95% | [11]; at 1.2 µM -15% | [11]; at 3.7 µM 22% | [11]; [16] 22% | [11]; at 11.0 µM 49% | [11]; [17] 62% | [11]; at 50.0 µM 56.7% | [12]; at 1.2 µM -18% | [12]; at 3.7 µM -22% | [12]; at 11.0 µM 3% | [12]; at 33.0 µM 46% | [13]; at 1.2 µM 24% | [13]; at 3.7 µM 39% | [14]; [16] 48% | [15]; at 1.2 µM 20% | [15]; at 3.7 µM 0% | [15]; at 11.0 µM 13% | [15]; at 33.0 µM 54%
